{"source": "PubChem BioAssay (Tox21)", "note": "Results filed as inconclusive are left out. Entries that show only a call come without a potency. The source made the active and inactive calls. Calls follow the shape of the dose curve; as a rule, active = well fitted cell-killing curve with a large enough effect in the repeat runs; inconclusive = weak or mixed curves; inactive = flat fitted curve, though single readings scatter. Potency is read from the fitted curve at half-maximal effect."}
{"experiment": "qHTS RealTime-Glo MT Cell Viability Assay in HepG2 cells - 24 hour (AID 1224867); also: nearly all actives have a fitted effect of over 50% in size", "details": "RealTime-Glo luminescence; series mostly up to 76.8 µM", "source_text": "U.S. Tox21 Program National Center for Advancing Translational Sciences [NCATS] NIH Chemical Genomics Center [NCGC] U.S. Environmental Protection Agency [EPA] National Institutes of Environmental Health Sciences [NIEHS] National Toxicology Program [NTP] U.S. Food and Drug Administration [FDA] Tox21 Assay Overview: Measure of cell viability is critical in the cell-base assay. Analysis of cell viability is necessary for the characterization of cell responses to cytotoxic drugs and environmental stress. A RealTime-Glo MT Cell Viability Assay to monitor cell viability in real time of continues cell culture during 40 hours of compound treatment was used to screen Tox21 10K library compounds in HepG2 cells. The RealTime-Glo MT Cell Viability Assay is a nonlytic, homogeneous, bioluminescent method to measure cell viability in real time using a simple, plate-based method. The assay involves adding NanoLuc luciferase and a cell-permeant prosubstrate to cells in culture. Viable cells reduce the proprietary prosubstrate to generate a substrate for NanoLuc luciferase. This substrate diffuses from cells into the surrounding culture medium, where it is rapidly used by the NanoLuc Enzyme to produce a luminescent signal. The signal correlates with the number of viable cells, making the assay well suited for cytotoxicity studies.\nTox21 Assay Protocol Summary: The mixture of HepG2 cell suspension and reagents were dispensed at 600cells/6 ul/well in 1536-well tissue culture treated black solid bottom plates using a Multidrop dispenser. After the assay plates were incubated at a 37 C/5% CO2 incubator for 5 hours, 23 nL of compounds dissolved in DMSO, positive and negative controls was transferred to the assay plate by a pintool work station. The plates were incubated at 37 C for 40 hours. The luminescence intensity were measured at 0h, 8h, 16h, 24h, 32h and 40h time points using ViewLux plate reader during compound treatment."}
{"smiles": "O=C(c1ccc(O)cc1)c1ccc(Cl)cc1", "Potency": "inactive"}
{"smiles": "O=C(CS)OCCOC(=O)CS", "Potency": "inactive"}
{"smiles": "NC(=O)N(O)[C@@H]1C=C[C@H](Oc2cccc(Oc3ccc(F)cc3)c2)C1", "Potency": "inactive"}
{"smiles": "C=CCOC(=O)/C=C\\C(=O)OCC=C", "Potency": "inactive"}
{"smiles": "Nc1ccc(Cl)cc1[N+](=O)[O-]", "Potency": "inactive"}
{"smiles": "CCCCCCCCSCCO", "Potency": "inactive"}
{"smiles": "CC(C)c1nnc2ccc(-c3ocnc3-c3cc(F)ccc3F)cn12", "Potency": "inactive"}
{"smiles": "O=C1NCCN1", "Potency": "inactive"}
{"smiles": "CCOC(=O)c1ccccc1OC", "Potency": "inactive"}
{"smiles": "CCOC(=O)CC(=O)C(=O)OCC", "Potency": "inactive"}
{"smiles": "CCCCCCCCCCCCCCCCBr", "activity change, negative = cytotoxicity": "2.08% [at 15.8 µM] (inactive)"}
{"smiles": "CCn1cc(C(=O)O)c(=O)c2cc(F)c(N3CCNCC3)nc21", "Potency": "inactive"}
{"smiles": "COC(=O)CC(=O)C(C)(C)C", "Potency": "inactive"}
{"smiles": "Cc1nc2ccccn2c(=O)c1CCN1CCC(C(=O)c2ccc(F)cc2)CC1", "Potency": "inactive"}
{"smiles": "[O]=[Bi]", "activity change, negative = cytotoxicity": "3.35% [at 6.97 µM] (inactive)"}
{"smiles": "c1ccc(COCc2ccccc2)cc1", "Potency": "inactive"}
{"smiles": "OC(CCCN1CCCCC1)(c1ccccc1)c1ccccc1", "Potency": "inactive"}
{"smiles": "CC(C)(C)CC(C)(C)c1ccc(OCCO)cc1", "Potency": "inactive"}
{"smiles": "NC(=O)N(O)[C@@H]1COc2cc(OCc3ccccc3)ccc21", "Potency": "inactive"}
{"smiles": "CC(CCc1ccc2c(c1)OCO2)NN", "note": "(stereo not given)", "Potency": "inactive"}
{"smiles": "CO/N=C1\\CN(c2nc3c(cc2F)c(=O)c(C(=O)O)cn3C2CC2)CC1CN", "note": "(stereo not given)", "Potency": "inactive"}
{"smiles": "O=C(O)c1c(O)c(-c2ccccc2)nc2ccccc12", "Potency": "inactive"}
{"smiles": "C/C=C/C=C/CCCCCCCO", "Potency": "inactive"}
{"smiles": "OCC1CC=CCC1", "note": "(stereo not given)", "Potency": "inactive"}
{"smiles": "Cc1occc1C(=O)Nc1ccc(C(=O)N2CCC(F)(F)/C(=C\\C(=O)N3CCC(N4CCCCC4)CC3)c3ccccc32)cc1", "Potency": "inactive"}
{"smiles": "Brc1cc(-c2ccc(Br)c(Br)c2Br)cc(Br)c1Br", "Potency": "inactive"}
{"smiles": "CC(=O)OCC(=O)[C@H]1CC[C@H]2[C@@H]3CCC4=CC(=O)CC[C@]4(C)[C@H]3CC[C@]12C", "Potency": "inactive"}
{"smiles": "CCCCC(=O)O[C@]1(C(=O)CO)CC[C@H]2[C@@H]3CCC4=CC(=O)CC[C@]4(C)[C@H]3[C@@H](O)C[C@@]21C", "Potency": "inactive"}
{"smiles": "CN1C(=O)CC(C)(c2ccccc2)C1=O", "note": "(stereo not given)", "Potency": "inactive"}
{"smiles": "CCOC(=O)OCC", "Potency": "inactive"}
{"smiles": "Fc1c(F)c(F)c(Br)c(F)c1F", "Potency": "inactive"}
{"smiles": "CNC(=S)NC", "Potency": "inactive"}
{"smiles": "Cc1oncc1C(=O)Nc1ccc(C(F)(F)F)cc1", "Potency": "inactive"}
{"smiles": "CCC(=O)OC/C=C/c1ccccc1", "Potency": "inactive"}
{"smiles": "COC(OC)(C(=O)c1ccccc1)c1ccccc1", "Potency": "inactive"}
{"smiles": "C=CC(C)(O)CCCC(C)CCCC(C)CCCC(C)C", "note": "(stereo not given)", "Potency": "inactive"}
{"smiles": "COCC(O)CO", "note": "(stereo not given)", "Potency": "inactive"}
{"smiles": "CC1CC(O)CC(C)(C)C1", "note": "(stereo not given)", "Potency": "inactive"}
{"smiles": "CCc1nn(CCCN2CCN(c3cccc(Cl)c3)CC2)c(=O)n1CCOc1ccccc1", "Potency": "23.9 µM (active)"}
{"smiles": "C=CC(=C)CCCC(C)(C)OC(C)=O", "Potency": "inactive"}
